Screening data: PubChem BioAssay, National Center for Advancing Translational Sciences (NCATS)
IL1B secr inh: inhibitors of inflammasome signaling (IL-1 beta secretion) | activity change, % at 57.5 µM | actives 4.7% (n = 360,000) | THP-1 LPS/ATP IL-1B secretion, AlphaLISA, 16 h; active compounds read low; in the data active = activity change below about -50%; inconclusive = mostly about -30% to -49%
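THP-1 cells pretreated 1 hr with compounds (up to 57.5 uM final), then stimulated with LPS (250 ng/mL final) plus ATP (1.25 mM final); secreted IL-1B measured by AlphaLISA after 16 hr, decreased signal indicating inhibition.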
Six1-Eya2 blk: inhibitors of human Six1/Eya2 interaction; AlphaScreen GST-Six1/His-Eya2 binding, biochemical; active compounds read low; activity change, % (test concentration not listed); actives 0.56% (n = 360,000); AID 651725; in the data active = activity change below about -65%; inconclusive = mostly about -30% to -63%
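AlphaScreen with GST-Six1 and His-Eya2 (5X mix: 250 nM and 500 nM), glutathione donor and nickel acceptor beads; buffer 50 mM Tris pH 8.0, 300 mM NaCl, 1 mM TCEP; 1 h at 37 C in the dark.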
TDP1 cell noCPT: qHTS for Inhibitors of human tyrosyl-DNA phosphodiesterase 1 (TDP1): qHTS in cells in absence of CPT; DT40 Tdp1-/- hTDP1 cells, no CPT, ATP luminescence, 48 h; Potency, µM (doses to about 46.2 µM), usual class: inhibitors; actives 15% (n = 420,000); note: nearly all actives have a fitted effect of over 55% in size
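Readout: luminescence from CellTiter-Glo after 30 min in the dark at RT. Cells: DT40 Tdp1-/- with stable hTDP1, 400/well. Exposure: compounds alone, ≥48 hr, 37 °C.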
DT40 TDP1 CPT: DT40-hTDP1 cell growth loss with CPT; chicken DT40 Tdp1-/-;hTDP1 cells + 20 nM CPT, ATP luminescence, 48 h; Potency, µM (doses to about 46.2 µM), usual class: inhibitors; actives 12% (n = 420,000); AID 686979; note: nearly all actives have a fitted effect of over 55% in size
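Chicken DT40 Tdp1-/- cells stably complemented with human TDP1 were seeded at 400 cells/well in medium containing 20 nM camptothecin, exposed to pin-transferred compounds, and grown at 37 °C for at least 48 hr. Viability was read as ATP luminescence.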
TDP1 block: blocks human tyrosyl-DNA phosphodiesterase 1; actives 0.28% (n = 350,000); AID 485290; recombinant TDP1, AlphaScreen DNA substrate cleavage; Potency, µM (highest dose often 130 µM), hits mostly inhibitors; note: nearly all actives have a fitted effect of over 40% in size
Target sequence (Q9NUW8 whole entry, looked up): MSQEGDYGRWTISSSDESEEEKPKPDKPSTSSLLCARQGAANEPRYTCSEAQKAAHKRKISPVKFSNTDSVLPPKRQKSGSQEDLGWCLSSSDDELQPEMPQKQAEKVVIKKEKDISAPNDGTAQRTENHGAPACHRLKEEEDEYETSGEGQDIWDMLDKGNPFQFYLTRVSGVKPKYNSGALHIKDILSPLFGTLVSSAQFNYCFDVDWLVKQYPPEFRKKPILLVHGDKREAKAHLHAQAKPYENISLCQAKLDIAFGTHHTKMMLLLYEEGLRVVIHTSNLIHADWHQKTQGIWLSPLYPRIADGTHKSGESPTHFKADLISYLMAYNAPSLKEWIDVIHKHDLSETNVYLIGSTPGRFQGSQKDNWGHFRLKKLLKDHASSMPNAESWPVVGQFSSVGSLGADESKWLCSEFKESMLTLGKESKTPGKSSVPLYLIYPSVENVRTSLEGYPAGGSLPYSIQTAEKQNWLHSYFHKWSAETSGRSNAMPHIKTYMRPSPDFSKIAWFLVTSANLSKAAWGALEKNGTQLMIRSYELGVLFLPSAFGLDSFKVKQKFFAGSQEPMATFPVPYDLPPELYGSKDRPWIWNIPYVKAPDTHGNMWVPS
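Steps: enzyme plus compound, 15 min RT; add biotin/phosphotyrosine-FITC oligonucleotide (15 nM final), react 5 min; add donor/acceptor beads (10 ug/ml final), 10 min; read AlphaScreen. Tdp1 at 1 nM final.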
CtBP-E1A blk: CtBP/E1A binding inhibition. AlphaScreen GST-E1A/His-CtBP binding, 1536-well; active compounds read low. AID 651724. actives 0.49% (n = 340,000). activity change, % (test concentration not listed); in the data active = activity change below about -65%; inconclusive = mostly about -30% to -63%
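In 5 uL wells, 23 nL compound meets equimolar GST-E1A and His-CtBP (5X stock 125 nM each) for 2 h, 37 °C. Beads (5X, 50 ug/mL) then 1 h, 37 °C, dark.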
Numbers stand for hits; i = inactive; ? = inconclusive; nt = no result given. Shown are actives, neighbours in structure and some others; about 18% of the full set was active somewhere. Unless noted, calls come from the whole dose curve; as a rule, active = well fitted curve in the direction sought with a large enough effect; inconclusive = small, poorly fitted or top-dose-only effect, or another doubt; inactive = no such curve, though single readings can be large; an effect the other way counts as inactive or inconclusive.

SMILES | IL1B secr inh | Six1-Eya2 blk | TDP1 cell noCPT | DT40 TDP1 CPT | TDP1 block | CtBP-E1A blk
Fc1ccccc1NC(=S)NCCc1cccc(Cl)c1 | -88 | i | 7.3µM | 8.2µM | i | i
N=c1c2c(-c3ccccc3)c(-c3ccccc3)n(Cc3ccco3)c2ncn1CCCN1CCOCC1 | -96.3 | i | 3.66µM | ? | i | i
Nc1ccn([C@@H]2O[C@H](C(=O)Nc3cc(C(F)(F)F)cc(C(F)(F)F)c3)[C@@H](O)[C@H]2O)c(=O)n1 | i | i | i | i | nt | i
COc1ccc(CCN(C(=O)C(F)(F)F)C(C(=O)NC2CCCCC2)c2ccc(C)s2)cc1 (stereo not given) | i | i | 2.8µM | 3.3µM | i | i
Cc1ccc(OCCC(=O)OCC(=O)N2CCN(S(=O)(=O)c3ccc(C)cc3C)CC2)cc1 | i | i | ? | ? | i | i
Cn1nc(C(C)(C)C)cc1NC(=O)C1(C)CCN1C(=O)c1ccccc1CCc1ccccc1 (stereo not given) | i | i | ? | 18µM | nt | i
O=C(Cc1ccccc1)NCC1COc2ccccc2O1 (stereo not given) | i | i | i | i | nt | i
CCc1cccc(C)c1NC(=O)CSc1nnc(CC)n2c1cc1occc12 | nt | nt | 18µM | ? | i | nt
O=C(CN1CCC(n2nnc3cc(C(F)(F)F)ccc32)CC1)N1CCc2ccccc21 | i | i | 10µM | 13µM | i | i
CCOC(=O)c1c(-c2cc(OC)c(OC)c(OC)c2)csc1N | i | i | ? | 23µM | nt | i
CCOC(=O)N1CCN(C(=O)C(NS(=O)(=O)c2cccc3nsnc23)c2ccccc2)CC1 (stereo not given) | i | i | ? | i | i | i
S=c1[nH]ncn1/N=C/c1ccccc1 | i | i | 23µM | ? | i | i
O=C1C(=O)c2c(C(=O)c3ccccc3)coc2-c2ccccc21 | ? | i | 2.1µM | 3.3µM | i | i
Cc1ccc(CN2CCc3nnc(C(NC(=O)c4ccoc4)C(C)C)n3CC2)cc1C (stereo not given) | nt | nt | i | i | nt | nt
c1ccc(N2CCN(c3ccccc3)C2c2ccncc2)cc1 | -68.8 | i | i | i | i | i
CC(C)C[C@@H](CN=[N+]=[N-])N1CCN(CCc2ccccc2)CCC1=O | nt | nt | 13µM | ? | nt | nt
O=C(c1ccc2c3c(cccc13)C(=O)N(O)C2=O)N1CCCCC1 | i | i | 7.3µM | 8.2µM | i | i
CCn1cc2nc(SCc3cccc(Cl)c3)n(Cc3ccc(C)cc3)c(=O)c2n1 | nt | nt | 23µM | 21µM | i | nt
COCCn1c(SCC(=O)N2CCOCC2)nc2c(c1=O)SCC2 | i | i | i | i | i | i
CCCCCCc1cc2cc(C(N)=O)c(=N)oc2cc1O | nt | nt | nt | nt | i | nt
O=C(Nc1ccc(S(=O)(=O)N2CCC(c3nc4ccccc4s3)CC2)cc1)c1ccccc1 | nt | nt | i | i | i | nt
c1ccc(-c2nn3c(Cn4nnc5ccccc54)nnc3s2)cc1 | i | i | ? | ? | i | i
O=C(C[C@H]1C[C@H](C(=O)N2CCOCC2)[C@@]2(CCC3CCCC3)c3[nH]c4cc(-c5ccco5)ccc4c3CCN2C1=O)NCc1cccc(C(F)(F)F)c1 | -53 | i | ? | 16µM | i | i
O=C(O)c1ccc(S(=O)(=O)Nc2ccc3c(c2)OCCO3)cc1 | i | i | i | i | i | i
Cc1sc(NC(=O)C2CCCCC2C(=O)O)c(C(N)=O)c1-c1ccccc1 (stereo not given) | i | i | i | i | i | i
COc1cc(/C=N/NC(=O)c2cccc([N+](=O)[O-])c2)ccc1OC(=O)c1ccco1 | i | i | i | i | i | nt
COc1ccccc1NC(=O)N(Cc1ccc2c(c1)OCO2)Cc1nc2ccccc2c(=O)[nH]1 | i | i | 13µM | 18µM | i | i
CCN(CC)S(=O)(=O)c1ccc(C(=O)NCC2(N3CCOCC3)CCCCC2)cc1 | i | i | ? | ? | i | i
Cc1cccc(NC(=S)/N=C(\N)Nc2nc(C)c3cc(C)ccc3n2)c1 | ? | i | 23.1µM | 20.6µM | i | i
O[C@@H]1CN(CC2CCCCC2)[C@@H](c2ccc(Cl)cc2)C[C@H]1n1cc(C2CC2)nn1 | -51 | i | 23µM | ? | nt | i
